In PubChem BioAssay AID1159580 (chemical genetic matrix, 2015):
Several values for one entry are separate records, joined by “and”; a condition that tells them apart may be missing. Equal entries are not always repeated. Screen size: about 5,500 compounds; about 2,000 (36%) were called active. Inconclusive results (about 18%) are left out. Rule as the data show it: active = normalized growth mostly below about 0.91 (no sharp cut-off); inconclusive = no clear call, values can overlap the other calls; inactive = mostly above about 0.92. The list shows a part of the results.

Assay: chemical genetic growth profiling, strain panel (AID 1159580);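 also: tested at 20 µM; growth read once vehicle control cultures reached saturation at 30 °C; 1 = growth at the plate median or of vehicle wells; lower values mean less growth of the strain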
Conditions: S. cerevisiae deletion strains, growth OD

Measured: normalized growth

Clc1ccc(COC(Cn2ccnc2)c2ccc(Cl)cc2Cl)cc1 (stereo not given)
active: locus YAL013W, strain DEP1, active compounds read low 0.0557 | locus YAL021C, strain ccr4, active compounds read low 0.0668 | locus YAL026C, strain drs2, active compounds read low 0.0618 | locus YAL030W, strain snc1, active compounds read low 0.0554 | locus YBL061C, strain skt5, active compounds read low 0.0644 | locus YBR009C, strain hhf1, active compounds read low 0.0597 | locus YBR021W, strain FUR4, active compounds read low 0.086 | locus YBR023C, strain chs3, active compounds read low 0.0622 | locus YBR171W, strain sec66, active compounds read low 0.0758 | locus YBR229C, strain ROT2, active compounds read low 0.0463 | locus YBR231C, strain swc5, active compounds read low 0.0645 | locus YBR279W, strain paf1, active compounds read low 0.0619 | locus YCL011C, strain gbp2, active compounds read low 0.0566 | locus YCL016C, strain dcc1, active compounds read low 0.0644 | locus YCL029C, strain bik1, active compounds read low 0.06 | locus YCL061C, strain MRC1, active compounds read low 0.0624 | locus YCL069W, strain vba3, active compounds read low 0.0606 | locus YCR088W, strain abp1, active compounds read low 0.0621 | locus YDL005C, strain med2, active compounds read low 0.0718 | locus YDL035C, strain GPR1, active compounds read low 0.0503 | locus YDL040C, strain nat1, active compounds read low 0.0573 | locus YDL074C, strain BRE1, active compounds read low 0.0774 | locus YDL101C, strain DUN1, active compounds read low 0.055 | locus YDL134C, strain PPH21, active compounds read low 0.0501 | locus YDL185W, strain tfp1, active compounds read low 0.0607 | locus YDL192W, strain arf1, active compounds read low 0.0606 | locus YDR001C, strain nth1, active compounds read low 0.0586 | locus YDR069C, strain doa4, active compounds read low 0.0605 | locus YDR101C, strain arx1, active compounds read low 0.0571 | locus YDR137W, strain rgp1, active compounds read low 0.093 | locus YDR150W, strain NUM1, active compounds read low 0.055 | locus YDR159W, strain sac3, active compounds read low 0.0898 | locus YDR162C, strain NBP2, active compounds read low 0.0476 | locus YDR195W, strain ref2 0.131 | locus YDR297W, strain sur2, active compounds read low 0.0541 | locus YDR318W, strain mcm21, active compounds read low 0.061 | locus YDR334W, strain swr1, active compounds read low 0.0622 | locus YDR335W, strain msn5, active compounds read low 0.0604 | locus YDR388W, active compounds read low 0.0583 | locus YDR392W, strain spt3, active compounds read low 0.0764 | locus YDR502C, strain sam2, active compounds read low 0.0603 | locus YEL003W, strain gim4, active compounds read low 0.0531 | locus YEL037C, strain rad23, active compounds read low 0.0573 | locus YEL061C, strain CIN8 (second series), active compounds read low 0.0612 | locus YEL061C, strain CIN8, active compounds read low 0.0491 | locus YER015W, strain faa2, active compounds read low 0.0598 | locus YER016W, strain bim1, active compounds read low 0.0634 | locus YER110C, active compounds read low 0.0724 | locus YER111C, strain swi4, active compounds read low 0.0738 | locus YER155C, strain BEM2 (second series), active compounds read low 0.0963 | locus YER155C, strain BEM2, active compounds read low 0.0618 | locus YER167W, strain BCK2, active compounds read low 0.0498 | locus YFR010W, strain ubp6, active compounds read low 0.0675 | locus YGL078C, strain dbp3, active compounds read low 0.0728 | locus YGL086W, strain mad1, active compounds read low 0.0553 | locus YGL167C, strain pmr1, active compounds read low 0.0771 | locus YGL173C, strain kem1, active compounds read low 0.0703 | locus YGL227W, strain vid30, active compounds read low 0.0629 | locus YGL240W, strain doc1, active compounds read low 0.089 | locus YGL248W, strain PDE1, active compounds read low 0.046 | locus YGL253W, strain hxk2, active compounds read low 0.0531 | locus YGR135W, strain pre9, active compounds read low 0.0589 | locus YGR229C, strain SMI1, active compounds read low 0.0609 | locus YGR252W, strain gcn5, active compounds read low 0.114 | locus YHR013C, strain ard1, active compounds read low 0.0983 | locus YHR027C, strain rpn1, active compounds read low 0.0623 | locus YHR030C, strain SLT2, active compounds read low 0.0501 and 0.104 | locus YHR079C, strain IRE1 (second series), active compounds read low 0.058 | locus YHR079C, strain IRE1, active compounds read low 0.114 | locus YHR094C, strain hxt1, active compounds read low 0.0575 | locus YHR129C, strain ARP1, active compounds read low 0.0576 | locus YHR142W, strain chs7, active compounds read low 0.0716 | locus YHR200W, strain rpn10, active compounds read low 0.0591 | locus YIL066C, strain RNR3, active compounds read low 0.143 | locus YIL073C, strain SPO22, active compounds read low 0.1 | locus YIL125W, strain kgd1, active compounds read low 0.0707 | locus YIR030C, strain dcg1, active compounds read low 0.0577 | locus YJL092W, strain hpr5, active compounds read low 0.0592 | locus YJL095W, strain BCK1 (second series), active compounds read low 0.0566 | locus YJL095W, strain BCK1, active compounds read low 0.0581 and 0.1 | locus YJL115W, strain asf1, active compounds read low 0.0714 | locus YJL129C, strain trk1, active compounds read low 0.0943 | locus YJL134W, strain LCB3, active compounds read low 0.048 | locus YJL154C, strain vps35, active compounds read low 0.0599 | locus YJL164C, strain tpk1, active compounds read low 0.0592 | locus YJL166W, strain qcr8, active compounds read low 0.0601 | locus YJL168C, strain set2, active compounds read low 0.0595 | locus YJL187C, strain SWE1 (second series), active compounds read low 0.0469 | locus YJL187C, strain SWE1, active compounds read low 0.058 | locus YJR043C, strain POL32, active compounds read low 0.0638
